The values below come from the supplement of paper PMC4371806.

The full ranking holds about 1,600 compounds; the median of “plate-normalized OD600 growth (mean of duplicates)” is about 0.31, and the lowest 2% start at about 0.23. Shown is part of a subset that was picked to be rich in the lowest values.

This assay concerns Escherichia coli BW25113. Nature of the assay: plate-normalized OD600 growth (mean of duplicates) (OD600 (normalized)); higher = more growth (less inhibition). The conditions noted are these: 10 µM. How it is done:
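E. coli BW25113 in LB (100 µl, 96-well, no shaking) was exposed to 10 µM of each compound (here the ChemBridge subset of a ~30,000-member library) and grown at 37°C for 24 h or 15°C for 48 h, in duplicate. Growth was read as OD600 and the duplicate ODs were normalized across screening plates to correct plate-to-plate variation.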

On to `CCC(N)C(=O)c1ccc(Br)cc1` (stereo not given), for which the “plate-normalized OD600 growth” value (temperature: 15°C, 48 h) was found to be 0.219 and the “plate-normalized OD600 growth” value (temperature: 37°C, 24 h) stood at 0.624.

With `COc1ccccc1N1CCN(Cc2ccc(N(C)C)cc2)CC1`, the “plate-normalized OD600 growth” value is, setting by setting: (temperature: 15°C, 48 h) 0.234; (temperature: 37°C, 24 h) 0.615.

For `Cc1[nH]c2ccccc2c1CCCNC1CCCCC1`, the “plate-normalized OD600 growth” value is, setting by setting: (temperature: 15°C, 48 h) 0.264; (temperature: 37°C, 24 h) 0.644.

As to `COC1CCCCC1NC1CCCCC1` (stereo not given), the “plate-normalized OD600 growth” value (temperature: 15°C, 48 h) stood at 0.234 and the “plate-normalized OD600 growth” value (temperature: 37°C, 24 h) turned out to be 0.614.

Turning to `CN1C(=O)N(C)C(=O)C(CCc2ccncc2)(CCc2ccncc2)C1=O`, the “plate-normalized OD600 growth” value (temperature: 15°C, 48 h) is 0.266 and the “plate-normalized OD600 growth” value (temperature: 37°C, 24 h) was 0.631.

On to `CCOc1cc(/C=C/[N+](=O)[O-])ccc1O`, for which the “plate-normalized OD600 growth” value (temperature: 15°C, 48 h) was 0.209 and the “plate-normalized OD600 growth” value (temperature: 37°C, 24 h) came to 0.585.

`Oc1cccc(CN2CCN(c3ccccc3Cl)CC2)c1`: the “plate-normalized OD600 growth” value came out at 0.26 (temperature: 15°C, 48 h) and 0.611 (temperature: 37°C, 24 h).

Turning to `COc1cccc(CN2CCN(c3ccccc3)CC2)c1`, the “plate-normalized OD600 growth” value runs as follows: (temperature: 15°C, 48 h) 0.252; (temperature: 37°C, 24 h) 0.608.

Take `O=c1cccc2n1C[C@H]1C[C@H]2CN(Cc2c(Cl)cccc2Cl)C1`: the “plate-normalized OD600 growth” value by setting is: (temperature: 15°C, 48 h) 0.284; (temperature: 37°C, 24 h) 0.625.

Take `Cc1cccc(C)c1-n1nnnc1C1(Nc2cccc(O)c2)CCCCC1`: the “plate-normalized OD600 growth” value runs as follows: (temperature: 15°C, 48 h) 0.252; (temperature: 37°C, 24 h) 0.643.

Consider `O=c1cccc2n1C[C@H]1C[C@H]2CN(Cc2cccc(Cl)c2Cl)C1`, for which the “plate-normalized OD600 growth” value runs as follows: (temperature: 15°C, 48 h) 0.28; (temperature: 37°C, 24 h) 0.659.

As to `Oc1cccc(CN2CCN(c3ccc(F)cc3)CC2)c1`, the “plate-normalized OD600 growth” value reads like this: (temperature: 15°C, 48 h) 0.222; (temperature: 37°C, 24 h) 0.646.

For the compound `COc1cc(CN2C[C@@H]3C[C@@H](C2)c2cccc(=O)n2C3)cc(I)c1O`, the “plate-normalized OD600 growth” value by setting is: (temperature: 15°C, 48 h) 0.263; (temperature: 37°C, 24 h) 0.634.

For `OCCN1CCN(Cc2ccc(F)c(F)c2)CC1`, the “plate-normalized OD600 growth” value turned out to be 0.247 (temperature: 15°C, 48 h) and 0.612 (temperature: 37°C, 24 h).

`Cc1ccccc1-n1c(/C=C/c2ccccc2[N+](=O)[O-])nc2ccccc2c1=O`: the “plate-normalized OD600 growth” value (temperature: 15°C, 48 h) was found to be 0.239 and the “plate-normalized OD600 growth” value (temperature: 37°C, 24 h) came to 0.651.

For the compound `COc1ccc(N2CCN(Cc3ccc(N(C)C)cc3)CC2)cc1`, the “plate-normalized OD600 growth” value worked out at 0.271 (temperature: 15°C, 48 h) and 0.65 (temperature: 37°C, 24 h).

Consider `Fc1ccc(N2CCN(CCc3ccccc3)CC2)cc1`, for which the “plate-normalized OD600 growth” value (temperature: 15°C, 48 h) was 0.24 and the “plate-normalized OD600 growth” value (temperature: 37°C, 24 h) came out at 0.615.

In the case of `Cc1ccccc1CN1CCN(c2ccc([N+](=O)[O-])cc2)CC1`, the “plate-normalized OD600 growth” value reads like this: (temperature: 15°C, 48 h) 0.23; (temperature: 37°C, 24 h) 0.605.

For `Cc1ccc(-c2nc3ccccc3c(=O)n2-c2cccc(O)c2)cc1`, the “plate-normalized OD600 growth” value stood at 0.247 (temperature: 15°C, 48 h) and 0.61 (temperature: 37°C, 24 h).

As for `Clc1cccc(N2CCN(Cc3ccc4c(c3)OCO4)CC2)c1`, the “plate-normalized OD600 growth” value was 0.275 (temperature: 15°C, 48 h) and 0.647 (temperature: 37°C, 24 h).

For `Fc1ccc(CN2CCN(c3cccc(Cl)c3)CC2)c(F)c1`, the “plate-normalized OD600 growth” value (temperature: 15°C, 48 h) was determined as 0.253 and the “plate-normalized OD600 growth” value (temperature: 37°C, 24 h) turned out to be 0.623.

Consider `Cc1cccc(CN2CCN(c3ccccc3)CC2)c1`, for which the “plate-normalized OD600 growth” value came out at 0.223 (temperature: 15°C, 48 h) and 0.663 (temperature: 37°C, 24 h).

Turning to `CN1C(=O)C(C2(C#N)CCCCC2)C(=O)N(C)C1=O`, the “plate-normalized OD600 growth” value came out at 0.264 (temperature: 15°C, 48 h) and 0.635 (temperature: 37°C, 24 h).

Turning to `CCN1CCN(Cc2ccc(OC)c(C)c2)CC1`, the “plate-normalized OD600 growth” value reads like this: (temperature: 15°C, 48 h) 0.261; (temperature: 37°C, 24 h) 0.606.

With `COc1ccc(CN2C(=O)CC(=O)NC2=O)cc1`, the “plate-normalized OD600 growth” value (temperature: 15°C, 48 h) came to 0.265 and the “plate-normalized OD600 growth” value (temperature: 37°C, 24 h) worked out at 0.633.

For the compound `COc1cccc(CN2CCN(c3cccc(Cl)c3)CC2)c1`, the “plate-normalized OD600 growth” value by setting is: (temperature: 15°C, 48 h) 0.26; (temperature: 37°C, 24 h) 0.623.

On to `Cc1ccc2c(c1)C1CN(C)CCC1N2` (stereo not given), for which the “plate-normalized OD600 growth” value (temperature: 15°C, 48 h) turned out to be 0.227 and the “plate-normalized OD600 growth” value (temperature: 37°C, 24 h) was 0.61.

For `COc1ccc(Br)cc1CN1CCN(C)CC1`, the “plate-normalized OD600 growth” value was determined as 0.26 (temperature: 15°C, 48 h) and 0.617 (temperature: 37°C, 24 h).

Consider `COc1cc(Cc2ccc(N)c(OC)c2)ccc1N`, for which the “plate-normalized OD600 growth” value turned out to be 0.255 (temperature: 15°C, 48 h) and 0.625 (temperature: 37°C, 24 h).

On to `Nc1ccc(Oc2ccc(N)cc2)cc1`, for which the “plate-normalized OD600 growth” value is 0.168 (temperature: 15°C, 48 h) and 0.608 (temperature: 37°C, 24 h).
